Source: PubChem BioAssay (NCATS)
Results filed as inconclusive are left out. Activity calls are given as the source filed them. Calls follow the shape of the dose curve; as a rule, active = well fitted curve in the direction sought with a large enough effect; inconclusive = small, poorly fitted or top-dose-only effect, or another doubt; inactive = no such curve, though single readings can be large; an effect the other way counts as inactive or inconclusive.

Experiments:
[1] = biological target: Cytochrome P450 3A4 (Homo sapiens) (UniProt P08684); test: qHTS Assay for Inhibitors and Substrates of Cytochrome P450 3A4 (AID 884); also: nearly all actives have a fitted effect of over 50% in size
Summary of the method: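 Luminescent readout of luciferin produced by CYP3A4 (20 nM) dealkylation of Luciferin-PPXE, 25 uM (its KM). NADPH-driven reaction ran 60 min at RT after 10 min compound preincubation; data scaled to 57 uM ketoconazole as 100% inhibition.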

3D7 = test: qHTS profiling for inhibitors of Plasmodium falciparum proliferation (AID 504749); also: nearly all actives have a fitted effect of over 60% in size; conditions: P. falciparum in erythrocytes, SYBR Green DNA, 72 h; series mostly up to 12.8 µM
Summary of the method: (§1)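 Quantitative HTS: compounds pinned into medium, infected erythrocytes added (0.3% parasitemia, 2.5% hematocrit), 72 h culture at 37 C under 5% CO2. Saponin/Triton lysis with SYBR Green I, overnight RT, then fluorescence read.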

AA1029 = test: as above; conditions: P. falciparum in erythrocytes, SYBR Green DNA, 72 h; series mostly up to 12.8 µM
Summary of the method: as §1

C2A = test: as above; conditions: P. falciparum in erythrocytes, SYBR Green DNA, 72 h; series mostly up to 12.8 µM
Summary of the method: as §1

CP203 = test: as above; conditions: P. falciparum in erythrocytes, SYBR Green DNA, 72 h; series mostly up to 12.8 µM
Summary of the method: as §1

CP211 = test: as above; conditions: P. falciparum in erythrocytes, SYBR Green DNA, 72 h; series mostly up to 12.8 µM
Summary of the method: as §1

CP252 = test: as above; conditions: P. falciparum in erythrocytes, SYBR Green DNA, 72 h; series mostly up to 12.8 µM
Summary of the method: as §1

CP286 = test: as above; conditions: P. falciparum in erythrocytes, SYBR Green DNA, 72 h; series mostly up to 12.8 µM
Summary of the method: as §1

CP291 = test: as above; conditions: P. falciparum in erythrocytes, SYBR Green DNA, 72 h; series mostly up to 12.8 µM
Summary of the method: as §1

CP315 = test: as above; conditions: P. falciparum in erythrocytes, SYBR Green DNA, 72 h; series mostly up to 12.8 µM
Summary of the method: as §1

DFO2036 = test: as above; conditions: P. falciparum in erythrocytes, SYBR Green DNA, 72 h; series mostly up to 12.8 µM
Summary of the method: as §1

ECU = test: as above; conditions: P. falciparum in erythrocytes, SYBR Green DNA, 72 h; series mostly up to 12.8 µM
Summary of the method: as §1

GB4 = test: as above; conditions: P. falciparum in erythrocytes, SYBR Green DNA, 72 h; series mostly up to 12.8 µM
Summary of the method: as §1

HB3 = test: as above; conditions: P. falciparum in erythrocytes, SYBR Green DNA, 72 h; series mostly up to 12.8 µM
Summary of the method: as §1

P93_24 = test: as above; conditions: P. falciparum in erythrocytes, SYBR Green DNA, 72 h; series mostly up to 12.8 µM
Summary of the method: as §1

PAD = test: as above; conditions: P. falciparum in erythrocytes, SYBR Green DNA, 72 h; series mostly up to 12.8 µM
Summary of the method: as §1

TAB165 = test: as above; conditions: P. falciparum in erythrocytes, SYBR Green DNA, 72 h; series mostly up to 12.8 µM
Summary of the method: as §1

7G8 = test: as above; conditions: P. falciparum in erythrocytes, SYBR Green DNA, 72 h; series mostly up to 12.8 µM
Summary of the method: as §1

CP268 = test: as above; conditions: P. falciparum in erythrocytes, SYBR Green DNA, 72 h; series mostly up to 12.8 µM
Summary of the method: as §1

ICS = test: as above; conditions: P. falciparum in erythrocytes, SYBR Green DNA, 72 h; series mostly up to 12.8 µM
Summary of the method: as §1

Measured: Potency
Potency is read from the fitted curve at half-maximal effect.

Cytochrome P450 3A4 (Homo sapiens), sequence (P08684 whole entry, looked up): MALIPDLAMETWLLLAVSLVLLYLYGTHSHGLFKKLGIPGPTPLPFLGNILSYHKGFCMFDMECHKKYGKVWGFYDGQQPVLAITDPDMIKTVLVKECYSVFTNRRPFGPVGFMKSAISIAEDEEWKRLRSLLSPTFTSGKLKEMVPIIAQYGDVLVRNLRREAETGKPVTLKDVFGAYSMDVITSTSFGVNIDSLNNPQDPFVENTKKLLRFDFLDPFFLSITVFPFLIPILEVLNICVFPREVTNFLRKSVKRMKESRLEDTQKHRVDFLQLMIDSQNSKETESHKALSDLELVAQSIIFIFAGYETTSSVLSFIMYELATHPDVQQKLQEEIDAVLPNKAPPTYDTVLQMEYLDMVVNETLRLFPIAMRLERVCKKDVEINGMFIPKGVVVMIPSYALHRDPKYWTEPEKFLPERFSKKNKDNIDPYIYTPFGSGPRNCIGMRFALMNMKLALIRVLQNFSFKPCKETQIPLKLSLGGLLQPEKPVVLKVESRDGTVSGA

O=C(c1cccc(F)c1)N1CCC2(CC1)CCN(C(c1ccccc1)c1ccccc1)CC2
inactive: [1]

O=C(c1cc(C(F)(F)F)cc(C(F)(F)F)c1)N1CCC[C@@]2(CCN(c3ccncc3)C2)C1
active: [1] 6310 nM

COc1ccc2[nH]cc(CCNc3nc(-c4ccoc4)nc4ccccc34)c2c1
active: [1] 3160 nM

c1ccc2c(Nc3ccncc3)nc(-c3ccc4c(c3)OCO4)nc2c1
active: [1] 501 nM

O=C(c1cnccn1)N1CCC2(CCCN(c3cccc(-c4ccccc4)c3)C2)CC1
active: [1] 2000 nM

COc1ccc(Oc2ncc3nc(-c4cc(F)cc(F)c4)c(=O)n(C)c3n2)cc1
active: [1] 5010 nM

Cc1ccccc1-c1cncnc1NCCN1CCOCC1
active: [1] 1580 nM

O=S(=O)(c1ccccc1)N1CCC[C@@]2(CCN(Cc3nccs3)C2)C1
active: [1] 3160 nM

COc1ccccc1-c1nccc(NCc2cccc(C)c2)n1
active: [1] 6310 nM

COCC(=O)N1CCC2(CC1)CN(Cc1nccs1)C2
inactive: [1]

Cc1cccc(CNc2cc(-c3cccc(NS(C)(=O)=O)c3)ncn2)c1
active: [1] 2000 nM

COc1ccccc1CNc1ncnc2ccc(-c3ccc(N(C)C)cc3)cc12
active: [1] 2000 nM

CC[C@@]12CCCN3CCc4c(n(c5ccccc45)C(=O)C1)[C@H]32
not listed: [1] | 7G8 | CP268 | ICS
inactive: all other assays above

c1ccc(Nc2ncnc3ccc(-c4ccc5c(c4)OCO5)cc23)cc1
active: [1] 2510 nM

COc1ccc2[nH]cc(CCNc3ncnc4ccc(-c5ccc(C(=O)N(C)C)cc5)cc34)c2c1
active: [1] 2510 nM

CN(C)c1ccc(-c2ccc3ncnc(NCc4ccccc4)c3c2)cc1
active: [1] 2510 nM

N[C@@H](CO)C(=O)NNCc1ccc(O)c(O)c1O
not listed: [1]
inactive: all other assays above

CN(C)[C@@H]1C(=O)C(C(N)=O)=C(O)[C@]2(O)C(=O)C3=C(O)c4c(O)ccc(Cl)c4[C@H](O)[C@H]3C[C@@H]12
inactive: C2A | CP203 | CP211 | CP252 | CP268 | CP291 | CP315
active: ICS 3980 nM

CCCN[C@@H](C)C(=O)Nc1ccccc1C
not listed: [1]
inactive: all other assays above

C[C@@H]1c2cccc(O)c2C(O)=C2C(=O)[C@@]3(O)C(O)=C(C(N)=O)C(=O)[C@@H](N(C)C)[C@@H]3[C@@H](O)[C@@H]21
active: 7G8 3980 nM | ICS 3550 nM
inactive: CP211

CC(=O)OCC1=C(C(=O)O)N2C(=O)[C@@H](NC(=O)CSc3ccncc3)[C@@H]2SC1
not listed: [1]
inactive: all other assays above

CO[C@]1(NC(=O)CSCC#N)C(=O)N2C(C(=O)O)=C(CSc3nnnn3C)CS[C@H]21
not listed: [1]
inactive: all other assays above

C[C@@H](CCc1ccccc1)NC[C@H](O)c1ccc(O)c(C(N)=O)c1
active: 7G8 11200 nM
not listed: [1] | 3D7 | DFO2036 | ECU | GB4 | HB3 | PAD | ICS
inactive: all other assays above

NC(=O)c1cc[n+](CC2=C(C(=O)O)N3C(=O)[C@@H](NC(=O)[C@H](c4ccccc4)S(=O)(=O)[O-])[C@@H]3SC2)cc1
active: 3D7 1120 nM | 7G8 178 nM | CP268 4050 nM | CP286 1780 nM | DFO2036 1780 nM | ECU 2000 nM | GB4 907 nM | HB3 891 nM | ICS 355 nM | P93_24 1260 nM | PAD 1410 nM | TAB165 1000 nM

CCCN(CCC)C(=O)[C@@H](CCC(=O)O)NC(=O)c1ccccc1
not listed: [1]
inactive: all other assays above

CC(=O)[C@@H]1CC[C@@H]2[C@@H]3CCC4=CC(=O)CC[C@@]4(C)[C@H]3CC[C@]21C
inactive: [1]

CC(C)(C)NC[C@H](O)c1cc(O)cc(O)c1
not listed: [1] | CP211
inactive: all other assays above
